From ChEMBL document CHEMBL4513149, “CO-ADD screening of MMV (CH) - MMV compounds” (2021)
Measured potencies and affinities stand elsewhere.

Legend:
Staphylococcus aureus = conditions: Concentration 20 uM; ASSAY_TEST Inhibition of Bacterial Growth; detection method Absorption (OD600); MEDIA CAMHB; plate type 384well; NBS; CORNING #3640; time 18 hr
Escherichia coli = conditions: Concentration 20 uM; ASSAY_TEST Inhibition of Bacterial Growth; detection method Absorption (OD600); MEDIA CAMHB; plate type 384well; NBS; CORNING #3640; time 18 hr

Compound | Inhibition (Staphylococcus aureus) [%] | Inhibition (Escherichia coli) [%]
CC(C)(C)c1ccc(N[C@@H]2CCCC[C@H]2NC(=O)c2ccco2)cc1 | 7.06 | 10.16
CN1CCN(c2nccc3nc(-c4ccc(F)c(F)c4)[nH]c23)CC1 | 17.33 | 8.63
CC(C)n1nc(-c2cc3c(Cl)cccc3[nH]2)c2c(N)ncnc21 | 11.03 | 4.95
CCOC(=O)c1cc(-c2csc(Nc3c(C)cc(C)cc3C)n2)on1 | 5.55 | 5.47
O=C(Nc1c(O)cccc1-c1nc2c(C(=O)O)cccc2o1)c1cc(-c2ccccc2)on1 | 0.11 | -12.15
CC(C)(CN)c1nc(-c2ccc(Cl)c(O)c2)c(-c2ccnc(N)n2)[nH]1.O=C(O)C(F)(F)F.O=C(O)C(F)(F)F | 18.2 | 12.46
Cc1cc(NC(=O)c2ccc(S(=O)(=O)N(Cc3ccccc3)C(C)C)cc2)no1 | 10.98 | 6.09
CC(C)NCC(=O)Nc1cccc(C(=O)Nc2cccc(C(F)(F)F)c2)c1 | 3.81 | -2.15
CC(C)C(NC(=O)Cc1cccc2ccccc12)C(=O)Nc1cccc(C#N)c1 (stereo not drawn) | 17.14 | 6.32
COc1ccccc1OCCCCn1c(C2CC2)nc2ccccc21 | 12.87 | 4.8
C[C@H](C(N)=O)N1CCCC[C@H]1c1ccc(OCc2cccc(F)c2)cc1 | 21.57 | 11.68
O=C(Nc1cnc2ccccc2c1)c1cccc(-n2cnnn2)c1 | 5.61 | -2.29
CCCS(=O)(=O)N1CCC(CO)(Cc2ccccc2C(F)(F)F)CC1 | 8.25 | -1.16
Cc1nnc(NC(=O)c2cn(-c3ccccc3)nc2-c2ccccc2C)o1 | 8.57 | 8.61
N#CCN(CCCCN1CCN(c2ccc(F)cc2)CC1)C(=O)OCc1ccccc1 | 23.36 | 7.95
CCCNC(=O)N1CCC2(CC1)CC(=O)c1cc(C)ccc1O2 | 20.33 | 10.17
O=C1[C@@H](Oc2ccccc2)[C@@H](c2ccc(Cl)cc2)N1CCn1cnc2c(NCc3ccccc3)ncnc21 | -4.13 | 1.08
c1ccc(Oc2ccc(-c3cc(C4CCOCC4)[nH]n3)cc2)cc1 | 24.63 | 11.25
COc1ccccc1CNC(=O)c1cc(C2CC2)nc2c1cnn2C(C)C | 13.79 | -2.58
COc1cc(NC(=O)Cc2nn(C)c(=O)c3ccccc23)ccc1Cl | 23.8 | 11.61
COc1cc(Br)cc2cc(C(=O)Nc3cccc(C(F)(F)F)c3)c(=O)oc12 | 7.48 | 1.89
COc1ccc(C2=NCCN2)cc1-c1cn(-c2cccc(C3=NCCN3)c2)nn1.O=C(O)C(F)(F)F.O=C(O)C(F)(F)F | 20.97 | 10.7
CC(C)=CCC/C(C)=C\CNCCNC1C2CC3CC(C2)CC1C3 (stereo not drawn) | 37.58 | 10.47
O=C(C1CCN(c2nnc(-n3cccc3)s2)CC1)N1CCC(Cc2ccccc2)CC1 | 17.77 | 6.98
COc1ccc(C2=NN(C3CCCCCC3)C(=O)C2(C)C)cc1OCCCCOc1ccc(-c2nn[nH]n2)cc1 | 39.77 | -0.89

Compound | Inhibition (Staphylococcus aureus) [%] | Inhibition (Escherichia coli) [%]
CNc1nnc(Sc2cnn(-c3ccccc3)c(=O)c2Cl)s1 | 17.43 | -7.26
O=C(NC1CCN(c2ccnc3ccccc23)C1)c1cccc(C(F)(F)F)c1 (stereo not drawn) | 10.7 | 9.38
CC(=O)O.CC(=O)O.Nc1ncnc2c1ncn2[C@@H]1O[C@H](COS(=O)(=O)NC(=O)c2ccccc2O)[C@@H](O)[C@H]1O | 15.68 | 5.07
CC[C@H](CO)NCCN[C@H](CC)CO.Cl.Cl | 13.87 | -1.24
COc1cccn2c(C(=O)N3CCCCC3)c(C(F)(F)F)nc12 | 18.98 | -2.18
CCn1cnc2c(Nc3cc(F)cc(F)c3)nc(C#N)nc21 | 36.21 | 12.2
CC(Oc1cccc(Cl)c1)C(=O)Nc1ccc2oc(-c3ccncc3)nc2c1 (stereo not drawn) | 60.53 | 7.3
Nc1ncc(Br)cc1-c1nc2cc(Cl)cnc2[nH]1 | 26.53 | 12.85
CCC(NC(=O)c1ccccc1NC(=O)c1ccc(C)cc1)C(=O)OC (stereo not drawn) | 17.84 | 3.87
CNC(=O)C1Cc2c([nH]c3cc(Cl)ccc23)C2(CCN(CCc3ccccc3)CC2)N1 (stereo not drawn) | 24.47 | 9.53
CC(C(=O)Nc1ccc2oc(-c3ccncc3)nc2c1)c1ccccc1 (stereo not drawn) | 33.61 | 6.76
CC1(COc2ccc(N3CCC(Oc4ccc(OC(F)(F)F)cc4)CC3)cc2)Cn2cc([N+](=O)[O-])nc2O1 (stereo not drawn) | 13.25 | 11.79
Cc1cc(NCC(C)C)c2[nH]nc(-c3ccccc3)c2n1 | 14.44 | 8.23
CN1CCC(NCc2cccc(-c3ccc(S(=O)(=O)NCc4ccccc4)cc3)c2)CC1 | 14.84 | 4.63
COc1cccc(CC(=O)N2CCC(n3c(C)nc4ccc(F)cc43)CC2)c1 | 21.64 | 9.91
Cc1cc(O)nc(-n2nc(C)cc2C)n1 | 9.17 | 6.91
CC(C)(C)n1nc(-c2ccccc2)c2c(N)ncnc21 | 6.95 | -3.37
COc1ccc(-c2cnc3ccc(N4CCCC4)nn23)cc1OC | 12.67 | 7.3
CN1CCCN(C(c2ccccc2)c2ccc(Cl)cc2)CC1 (stereo not drawn) [HOMOCHLORCYCLIZINE] | 14.31 | 4.77
O=C(Nc1cccc(-c2ccc(NCCCN3CCCC3)nc2)c1)c1ccccc1 | 10.81 | 7.66
CC(C)(C)CN1C(=O)C(c2ccccc2)(c2ccccc2)N=C1N | 17.09 | 4.18
CC(C)C(C(=O)Nc1ccc(S(=O)(=O)N(C)C)cc1)c1ccc(Cl)cc1 (stereo not drawn) | 3.5 | 11.91
O=C(C1CCN(c2nnnn2-c2ccccc2)CC1)N1CCc2ccccc2C1 | 18.44 | 5.61
O=C(NCCN1CCCC1)c1cc(NCCCCN2CCC(F)(F)CC2)nc2ccc(Cl)cc12 | 22.5 | 8.02
O=C(NCc1ccoc1)N1CCN(Cc2ccc3c(c2)OCO3)CC1 | 17.61 | 3.25

Compound | Inhibition (Staphylococcus aureus) [%] | Inhibition (Escherichia coli) [%]
FC(F)(F)c1ccc(N(c2cccnc2)C2CCN(c3ccc(C(F)(F)F)cn3)CC2)cc1 | 14.25 | 5.86
Cc1cc(C)cc(COc2ccc3c(C)c(CCC(=O)O)c(=O)oc3c2C)c1 | 19.34 | 4.13
Cc1ccccc1C(=O)N1N=C(Nc2ccccc2)SC1(C)C | 8.67 | 8.51
O=C(c1cc2ccccc2o1)N1CCN(Cc2ccc3c(c2)OCO3)CC1 | 8.69 | 11.22
Cl.c1ccc(Oc2ccc(-c3cc(N4CCNCC4)[nH]n3)cc2)cc1 | 14.57 | 9.1
CS(=O)(=O)c1ccc(C(=O)N(CC2CCCO2)c2nc3ccccc3s2)cc1[N+](=O)[O-] (stereo not drawn) | 17.15 | 7.54
Cc1ccc(S(=O)(=O)n2cc(-c3ccnc(N)c3)c3cc(Br)cnc32)cc1 | 9.7 | -3.65
O=C(NC1CC1)c1ccc(N2CCC(Cc3ccccc3)CC2)nc1 | 20.17 | 11.23
CCc1ccc(S(=O)(=O)Nc2cc(CN3CCN(CCC(C)C)CC3)ccc2C)cc1 | 21.02 | 13.04
O=C(C1CCCCC1)N1CC(=O)N2CCc3ccccc3C2C1 (stereo not drawn) [PRAZIQUANTEL] | 18.11 | 6.83
O=C(NCc1nnc2n1CCCCC2)c1ccc(-c2ccc(F)cc2)o1 | 15.64 | 7.05
COc1ccc(C(=N)N)cc1-c1cn(-c2ccc(C(=N)N)cc2)nn1.Cl.Cl | 4.09 | 2.37
O=C(c1[nH]nc2c1CCCC2)N1CCN(Cc2ccc3c(c2)OCO3)CC1 | 14.51 | 7.99
Nc1nc(N)c2c3c(sc2n1)CN(Cc1ccccc1)CC3 | 15.72 | 6.81
O=C(NCc1cc(Cl)cc(Cl)c1)c1c(C(F)(F)F)nc2ccccn12 | 22.39 | 10.43
NC(=O)c1cc(-c2ccsc2)ccc1OCCOc1ccccc1 | 14.87 | 5.41
O=C(C1CCN(c2cc(-n3cccc3)ncn2)CC1)N1CCc2ccccc2C1 | 7.19 | 12.02
CCCCOC(=O)Nc1cc2nc(C3CCCCC3)[nH]c2cc1N1CCCC1 | 9.54 | -0.47
CCc1ccc([C@@H]2C[C@H](C(F)(F)F)n3ncc(C(=O)NCc4ccc(OC)cc4)c3N2)cc1 | 5.55 | -1.62
Cc1ccc(NC(=O)c2cc(S(=O)(=O)NC(C)(C)C)ccc2C)nc1 | 21 | 8.11
CCc1ccc(C(NCc2nc(N)nc(N(C)C)n2)C(C)C)cc1 (stereo not drawn) | 6.21 | 7.08
CC(C)(C)n1nc(Cc2ccc(F)c(Cl)c2)c2c(N)ncnc21 | 12.68 | 11.38
Cc1cc(C)c2cc(C(=O)NC3CCCCCCC3)[nH]c2c1 | 16.44 | 7.15
CC(C)(C)C(=O)N(CCCCCCN1C[C@H](O)[C@@H](O)[C@H](O)[C@H]1CO)C1CCCCCC1 | -1.36 | 4.68
